In the supplement of paper PMC6555819:

Assays:
Test in all cases: PBM binding z-score (relative to random genomic background probes); higher = stronger binding; sequences stand for … in GC…GCGATTGACAGCGTAGAATGAAGG
[1] = test system: FXR:RXRa (NR concentration 270 nM, RXRa partner concentration 90 nM)
In short: (§1)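 Custom Agilent 4×180K protein-binding microarrays carried double-stranded probes, each with a 34-nt variable region. These regions held direct-repeat seeds, single-nucleotide variants, half-site ablations and random human genomic background sequences. Ligand-free nuclear receptor dimers were incubated on the arrays for 1 h, antibodies against each partner (one per run) detected binding, and scanned fluorescence was regression-normalized. Binding z-scores take the random background probes as reference.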

[2] = test system: LXRa:RXRa (NR concentration 270 nM, RXRa partner concentration 90 nM)
In short: as §1

[3] = test system: LXRa homodimer (NR concentration 270 nM)
In short: as §1

[4] = test system: LXRb:RXRa (NR concentration 270 nM, RXRa partner concentration 90 nM)
In short: as §1

[5] = test system: LXRb homodimer (NR concentration 270 nM)
In short: as §1

[6] = test system: PPARa:RXRa (NR concentration 270 nM, RXRa partner concentration 90 nM)
In short: as §1

[7] = test system: PPARg:RXRa (NR concentration 180 nM, RXRa partner concentration 90 nM)
In short: as §1

[8] = test system: PPARg:RXRa 270nM:90nM, anti-RXR (NR concentration 270 nM, RXRa partner concentration 90 nM)
In short: as §1

[9] = test system: PPARg:RXRa 30nM:10nM, anti-RXR (NR concentration 30 nM, RXRa partner concentration 10 nM)
In short: as §1

[10] = test system: PPARg:RXRa 90nM:30nM, anti-RXR (NR concentration 90 nM, RXRa partner concentration 30 nM)
In short: as §1

[11] = test system: PPARg:RXRa DBDmut IVT, anti-RXR (DBD mutation: RXRa K156A/R161A, NR concentration 270 nM, RXRa partner concentration 90 nM)
In short: as §1

[12] = test system: PPARg:RXRa IVT, anti-PPARg (NR concentration 270 nM, RXRa partner concentration 90 nM)
In short: as §1

[13] = test system: PPARg DBDmut:RXRa IVT, anti-PPARg (DBD mutation: PPARg1 K132A/R137A, NR concentration 270 nM, RXRa partner concentration 90 nM)
In short: as §1

[14] = test system: PPARg DBDmut IVT, anti-PPARg (DBD mutation: PPARg1 K132A/R137A, NR concentration 270 nM)
In short: as §1

[15] = test system: PPARg homodimer (NR concentration 180 nM)
In short: as §1

[16] = test system: PXR:RXRa (NR concentration 270 nM, RXRa partner concentration 90 nM)
In short: as §1

[17] = test system: PXR homodimer (NR concentration 270 nM)
In short: as §1

[18] = test system: RARa:RXR (NR concentration 270 nM, RXRa partner concentration 90 nM)
In short: as §1

[19] = test system: RARa homodimer (NR concentration 270 nM)
In short: as §1

[20] = test system: RARb:RXRa (NR concentration 270 nM, RXRa partner concentration 90 nM)
In short: as §1

Sequence | PBM binding z-score [1] | PBM binding z-score [2] | PBM binding z-score [3] | PBM binding z-score [4] | PBM binding z-score [5] | PBM binding z-score [6] | PBM binding z-score [7] | PBM binding z-score [8] | PBM binding z-score [9] | PBM binding z-score [10] | PBM binding z-score [11] | PBM binding z-score [12] | PBM binding z-score [13] | PBM binding z-score [14] | PBM binding z-score [15] | PBM binding z-score [16] | PBM binding z-score [17] | PBM binding z-score [18] | PBM binding z-score [19] | PBM binding z-score [20]
ACTAGTTGGTCAGCTGAGGTTACACACAATTCGG | 1.56 | 0.761 | 0.139 | 1.29 | 0.188 | 1.42 | 0.989 | 0.496 | 0.134 | 0.586 | 1.4 | 1.58 | 0.987 | 0.803 | 1.09 | 2.46 | 0.19 | 1.64 | -0.138 | 1.73
CAAACTAGGTCAAGAGGTCAAAGTGCGCTTCCCG | 7.08 | 6.47 | 5.76 | 5.71 | 2.04 | 6.59 | 10.2 | 8.63 | 7.04 | 8.54 | 8.41 | 8.51 | 1.86 | 0.825 | 5.5 | 6.13 | 2.6 | 7.48 | 2.21 | 5.47
TCTTGTAGATCAATAGAGGTTAAGACAGTGCGCT | 0.684 | 3.16 | 0.434 | 1.56 | 0.045 | 1.98 | 0.205 | 1.48 | 2.9 | 2.34 | 1.86 | 0.857 | 0.686 | 0.616 | 0.896 | 2.24 | 0.168 | 1.71 | 0.602 | 0.993
TGAATGAGGTTAAAGATCAGGGTACGTGGCGTCG | 2.96 | 2.35 | -0.149 | 1.67 | 0.353 | 4.43 | 5.59 | 6.33 | 4.71 | 6.42 | 2.05 | 3.93 | 1.21 | 0.291 | 1.09 | 2.14 | -0.073 | 3.31 | -0.532 | 2.21
TAGCCTAGGTCACTCAGGGGCCAGTATAGAAAGC | 3.32 | 2.18 | -0.258 | 2 | -0.123 | 3.18 | 2.64 | 2.29 | 0.26 | 1.24 | 1.65 | 3.3 | 0.795 | 0.141 | 1.5 | 1.73 | -0.391 | 3.07 | -0.348 | 3.99
TATACAGGGTCAAAGCCCAGAGTACGAATGTCGA | 7.38 | 5.88 | 2.47 | 4.7 | 2.15 | 5.93 | 6.29 | 5.96 | 2.69 | 4.51 | 2.27 | 4.44 | 3.06 | 1.86 | 2.91 | 3.69 | 0.241 | 4.55 | 0.678 | 4.28
ATCGAAAGGTCGATGAGGTGAGTATACACCGTTT | 3.46 | 2.76 | -0.117 | 2.16 | 0.539 | 3.5 | 1.83 | 2.19 | 1.1 | 1.4 | 0.00502 | 1.61 | 1.01 | 0.136 | 1.49 | 2.58 | 1.07 | 2.98 | 0.305 | 3.37
TCAGACAGGTGAAGGTAACTCAGGTACGCAGTCG | 0.942 | 1.82 | -0.0918 | 1.2 | -0.116 | 1.34 | 0.719 | 2.37 | 3.89 | 2.98 | 2.78 | 1.13 | 0.341 | -0.339 | 0.564 | 0.641 | 0.447 | 0.878 | 0.775 | 1.18
